High-throughput results (PubChem BioAssay)
SNCA viab count: counter-screen for SNCA expression inhibitors: cell viability; Potency, µM (top dose mostly 57.1 µM), without a hit: top-dose activity change, negative = cytotoxicity, hits mostly cytotoxic; HEK-293-SNCA-luc viability, GF-AFC fluorescence, 24 h; 0.12% of 150,000 active;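 also: 0% = DMSO-treated cells and -100% = medium-only wells without cells; nearly all actives have a fitted effect of over 30% in size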
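Cytotoxicity counterscreen: after 24 h compound treatment of genome-edited SNCA-luciferase HEK-293 cells, live-cell protease substrate GF-AFC read by fluorescence after 30 min; activity scaled between DMSO (0%) and medium-only (-100%), curves Hill-fitted.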
HEK cytotox: cytotoxic compounds in HEK 293 cells. HEK 293 viability, ATP luminescence (CellTiter-Glo), 48-72 h. Potency, µM (series often up to 115 µM), for inactives: at the highest dose activity change, negative = cytotoxicity, hits mostly inhibitors. 6.6% of 94,000 active; also: nearly all actives have a fitted effect of over 60% in size
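ATP-coupled CellTiter-Glo luminescence served as viability read-out, recorded 10 min after reagent addition at room temperature. HEK 293 cells, 250 cells/well, had been incubated with pintool-transferred compound for 48 or 72 hr at 37 degree Celsius.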
NIH3T3 tox: cytotoxic compounds in NIH 3T3 cells; NIH 3T3 viability, CellTiter-Glo ATP luminescence, 48-72 h; Potency, µM (titrated, usually from 96.7 µM), for the others: at the highest dose activity change, negative = cytotoxicity, actives largely listed as inhibitors; 4.3% of 94,000 active; AID 1345082; also: nearly all actives have a fitted effect of over 55% in size
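ATP-dependent luminescence (CellTiter-Glo) served as the viability signal for NIH 3T3 cells treated with compound for 48 or 72 hr at 37 °C.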
NPR1 antag: antagonists of human natriuretic peptide receptor Npr1; 1.6% of 76,000 active; HEK293 hNpr1 GloSensor cGMP, ANP-stimulated luminescence; P16066; Potency, µM (titrated, usually from 46.3 µM), for inactives: at the top dose activity change, negative = inhibition, actives largely listed as inhibitors; calls by dose curve; also: nearly all actives have a fitted effect of over 60% in size
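HEK293 cells stably expressing human Npr1 and cGMP GloSensor pGS-40F, loaded 2 h with 2% GloSensor reagent, given compound 30 min at room temperature. Luminescence read before and 20 min after 0.1 nM hNppA.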
Luciferase inh: Photinus pyralis luciferase inhibition | P08659 | purified P. pyralis luciferase, luminescence, biochemical | 2.5% of 76,000 active | Potency, µM (top dose mostly 115 µM), usual class: inhibitors; also: nearly all actives have a fitted effect of over 65% in size
Target sequence (P08659 whole entry, looked up): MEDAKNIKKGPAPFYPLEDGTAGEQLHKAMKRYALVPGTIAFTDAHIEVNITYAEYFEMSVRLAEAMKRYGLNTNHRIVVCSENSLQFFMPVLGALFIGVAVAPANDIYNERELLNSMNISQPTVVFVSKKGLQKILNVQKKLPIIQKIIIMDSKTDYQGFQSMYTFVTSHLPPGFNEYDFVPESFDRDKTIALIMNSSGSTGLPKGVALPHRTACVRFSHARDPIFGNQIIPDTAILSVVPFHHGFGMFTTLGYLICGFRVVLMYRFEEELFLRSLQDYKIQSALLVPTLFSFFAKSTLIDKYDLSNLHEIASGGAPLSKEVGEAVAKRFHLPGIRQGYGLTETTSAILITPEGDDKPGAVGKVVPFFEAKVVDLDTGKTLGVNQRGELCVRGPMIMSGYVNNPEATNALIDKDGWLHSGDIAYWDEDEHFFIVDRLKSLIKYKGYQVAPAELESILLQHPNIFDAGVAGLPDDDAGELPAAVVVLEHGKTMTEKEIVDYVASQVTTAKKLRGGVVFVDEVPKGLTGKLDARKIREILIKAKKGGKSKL
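Luminescence read by CCD imager after adding enzyme (10nM final) to wells holding compound, titrated in qHTS. Substrates 10uM each D-luciferin and ATP; buffer 50mM Tris acetate pH 7.5, 10mM Mg acetate, Tween-20, BSA.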
SNCA expr inhib: inhibitors of alpha-synuclein (SNCA) gene expression; Potency, µM (doses to about 57.2 µM), without a hit: top-dose activity change, negative = inhibition, usual class: inhibitors; HEK-293 SNCA-luciferase knock-in, luminescence, 24 h; AID 1671194; 0.17% of 140,000 active;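 also: plate controls were DMSO cells for no effect and cell-free wells for full effect; nearly all actives have a fitted effect of over 45% in size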
Starred values were filed as active, the others as inactive; [ ] = another dose, or the depositor's remark. Compounds with a hit are over-represented: about 7.4% of the library has one in this group of screens. Unless noted, calls follow the shape of the dose curve; as a rule, active = well fitted curve in the direction sought with a large enough effect; inconclusive = small, poorly fitted or top-dose-only effect, or another doubt; inactive = no such curve, though single readings can be large; an effect the other way counts as inactive or inconclusive. Unless noted, % is scaled to controls: 0 for no effect and ±100 for the full control effect; potency is read from the fitted curve at half-maximal effect.

Screening Cc1ccc(OCc2nc(C3CCCN3C(=O)Nc3ccc(C)c(F)c3)no2)cc1 (stereo not given) returned SNCA viab count 0%, HEK cytotox 89µM*, NIH3T3 tox inconclusive, NPR1 antag -23%, Luciferase inh inactive and SNCA expr inhib 18%.
Screening Cc1ccc(C(=O)N2CCN(c3cc(-c4ccccc4)[nH]n3)CC2)cc1F returned SNCA viab count -7%, HEK cytotox inconclusive, NIH3T3 tox inconclusive, NPR1 antag -18%, Luciferase inh inactive and SNCA expr inhib 18%.
`c1cc(-c2cc3c(ccn3Cc3ccncc3)c(N3CCOCC3)n2)c2[nH]ncc2c1` gave SNCA viab count -29%[87.6 µM], HEK cytotox 89µM*, NIH3T3 tox inconclusive, NPR1 antag -13%[70.6 µM], Luciferase inh inactive and SNCA expr inhib inconclusive.
Screening Cc1ccc(NC(=O)Nc2ccc(C)n(CC(=O)NC3CCCCC3)c2=O)cc1 returned SNCA viab count 0%, HEK cytotox inconclusive, NIH3T3 tox inconclusive, NPR1 antag inconclusive, Luciferase inh 0.4µM* and SNCA expr inhib -9%.
COc1cccc([S+](=O)([O-])NC2CCCN(c3ccc4nnc(C)n4n3)C2)c1 (stereo not given) was read as HEK cytotox 4% and NIH3T3 tox -28%.
For COc1ccc(OC)c(NC(=O)CN2C(=O)NC(c3ccc(Cl)cc3)C3=C2COC3=O)c1 (stereo not given) the results were SNCA viab count -3%, HEK cytotox inconclusive, NIH3T3 tox inconclusive, NPR1 antag -1%, Luciferase inh inactive and SNCA expr inhib -30%.
For Cc1ccc(Cl)cc1-n1ncc2c(NC3CCCCCC3)ncnc21 the results were SNCA viab count inconclusive and SNCA expr inhib -11%.
`Cc1nc2c(OCC(=O)c3ccccc3)cccn2c(=O)c1-c1cc(C)n(-c2ccc(Cl)cc2)n1` gave SNCA viab count 4%, HEK cytotox inconclusive, NIH3T3 tox inconclusive, NPR1 antag 0%, Luciferase inh 28µM* and SNCA expr inhib inconclusive.
Screening c1cnc2nc(-c3ccncc3)[nH]c2c1 returned SNCA viab count -26%[87.6 µM], HEK cytotox -20%[230 µM], NIH3T3 tox inconclusive, NPR1 antag -2%[70.6 µM], Luciferase inh inactive and SNCA expr inhib -12%[87.6 µM].
Screening Cc1ccccc1OCC(=O)N1CCc2c(nc3cc(-c4ccccc4Cl)[nH]n3c2=O)C1 returned SNCA viab count 2%, HEK cytotox inconclusive, NIH3T3 tox inconclusive, NPR1 antag -14%, Luciferase inh inactive and SNCA expr inhib 3%.
For O=C(NCC1CC1)c1nc2c(o1)CCN(Cc1cccc(O)c1)CC2 the results were SNCA viab count 5%[87.6 µM], HEK cytotox inconclusive, NIH3T3 tox 100µM*, NPR1 antag 4%[70.6 µM], Luciferase inh inconclusive and SNCA expr inhib 68%[87.6 µM].
For CC(C)C[C@@H]1N[C@H](C(=O)NCc2cccnc2)Cc2c[nH]c3cccc1c23 the results were SNCA viab count inconclusive, HEK cytotox 25µM*, NIH3T3 tox inconclusive, NPR1 antag -1%[70.6 µM], Luciferase inh inactive and SNCA expr inhib inconclusive.
For Cc1ccc(C(=O)N2CCC(F)(C(=O)N3CCOCC3)CC2)s1 the results were SNCA viab count -4%, HEK cytotox -1%, NIH3T3 tox 2% and SNCA expr inhib 33%.
Screening C#CCNC(=O)C1CCCN1Cc1cccc(-c2ccc(C)c(Cl)c2)c1 (stereo not given) returned HEK cytotox 40µM* and NIH3T3 tox 40µM*.
Cc1ccc(Nc2ccnc(N3CCC(NC(=O)c4ccccc4Cl)CC3)n2)cc1 was read as SNCA viab count -16%, HEK cytotox 45µM*, NIH3T3 tox 40µM* and SNCA expr inhib 13%.
Screening Cc1ccc(NC(=O)Cn2ccn3nc4c(c3c2=O)CCCC4)cc1Cl returned SNCA viab count 18%, HEK cytotox -14%, NIH3T3 tox -24%, NPR1 antag -8%, Luciferase inh inactive and SNCA expr inhib 5%.
O=C(c1ccccn1)N1CCCC2(CNc3ncccc3[S+](=O)([O-])N2)C1 (stereo not given) was read as HEK cytotox -19% and NIH3T3 tox -3%.
For Cc1nc(CN2Cc3nc(-c4ccccc4F)ccc3OCC2=O)cs1 the results were SNCA viab count 2%[87.6 µM], HEK cytotox inconclusive, NIH3T3 tox inconclusive, NPR1 antag 1%[70.6 µM], Luciferase inh inactive and SNCA expr inhib 0%[87.6 µM].
For Cn1ncc2c(C(=O)NCCc3ccc(Cl)cc3)cc(-c3ccc(Cl)nc3)nc21 the results were SNCA viab count 8%, HEK cytotox 4%, NIH3T3 tox -36% and SNCA expr inhib 8%.
For CC(C)c1ccc(NC(=O)CN2C(=O)NC3(CCCCC3)C2=O)cc1 the results were SNCA viab count 1%, HEK cytotox inconclusive, NIH3T3 tox inconclusive, NPR1 antag -2%, Luciferase inh inactive and SNCA expr inhib -17%.
For CC(C)C[C@@H]1N[C@H](C(=O)NCC2CC2)Cc2c[nH]c3cccc1c23 the results were SNCA viab count inconclusive, HEK cytotox 35µM*, NIH3T3 tox inconclusive, NPR1 antag -23%[70.6 µM], Luciferase inh inactive and SNCA expr inhib inconclusive.
Cc1ccc(NC(=O)N2CCCCC2c2noc(COc3ccc(F)cc3)n2)cc1F (stereo not given) was read as SNCA viab count -7%, HEK cytotox 45µM*, NIH3T3 tox inconclusive, NPR1 antag -26%, Luciferase inh inactive and SNCA expr inhib 10%.
For O=C1COc2ccc(NCc3cccs3)nc2CN1Cc1ccc(C(F)(F)F)cc1 the results were SNCA viab count inconclusive, HEK cytotox 79µM*, NIH3T3 tox 79µM*, NPR1 antag inconclusive, Luciferase inh inactive and SNCA expr inhib inconclusive.
Screening CNC(=O)c1cc(-c2cccnc2)cc2c1OCCN2Cc1cccnc1 returned SNCA viab count -1%[87.6 µM], HEK cytotox 5%[172 µM], NIH3T3 tox inconclusive, NPR1 antag 8%[70.6 µM], Luciferase inh inactive and SNCA expr inhib 3%[87.6 µM].
`Cc1ccc2c(C)c(C(=O)N3CC[C@H](O)[C@@H](O)C3)oc2c1` gave SNCA viab count -6%, HEK cytotox -19%, NIH3T3 tox -12%, NPR1 antag 3%, Luciferase inh inactive and SNCA expr inhib 6%.
Cc1cccc(CN2CCCC3(CCN(c4cc(C)c5ccccc5n4)C3)C2=O)c1 (stereo not given) was read as SNCA viab count -22%, HEK cytotox 35µM*, NIH3T3 tox inconclusive, NPR1 antag -29%, Luciferase inh inactive and SNCA expr inhib -5%.
For COc1ccc(S(=O)(=O)NC[C@@H]2C=C(C)[C@H](CC(=O)NCc3ccc(C#N)cc3)C[C@H]2C(C)C)cc1 the results were SNCA viab count -28%, HEK cytotox inconclusive, NIH3T3 tox 25µM*, NPR1 antag -9%, Luciferase inh inactive and SNCA expr inhib inconclusive.
For O=C(C1CCCN1c1nccc(Nc2ccccc2F)n1)N1CCN(Cc2ccccc2)CC1 (stereo not given) the results were SNCA viab count 5%[12.5 µM], HEK cytotox 32µM*, NIH3T3 tox inconclusive and SNCA expr inhib 5%.
`Cc1ccc(S(=O)(=O)N2CCCC(Cn3c(C4CC4)nc4cccnc43)C2)c(C)c1` (stereo not given) gave SNCA viab count -17%, HEK cytotox 35µM*, NIH3T3 tox inconclusive, NPR1 antag -24%, Luciferase inh inactive and SNCA expr inhib -24%.
